# According to PubChem BioAssay AID1445 (SRMLSC, 2008):
# Among all 220,000 compounds or so, about 910 (0.41%) were called active.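 Rule for the calls: active = primary inhibition above the hit cutoff, then over 50% inhibition at one or more dose response concentrations (cut at about 23% in these data, passing the limit was not always enough); inconclusive = conflicting primary data, or primary hits not chosen for dose response; inactive = low primary inhibition, or under 50% at every dose.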 What follows is part of a selection rich in actives, with near analogues and random picks from the rest. Results with a measured potency or affinity are listed apart.
# Target: Aminopeptidase N (Plasmodium falciparum (isolate 3D7)) (UniProt O96935)
# Sequence (O96935 whole entry, looked up): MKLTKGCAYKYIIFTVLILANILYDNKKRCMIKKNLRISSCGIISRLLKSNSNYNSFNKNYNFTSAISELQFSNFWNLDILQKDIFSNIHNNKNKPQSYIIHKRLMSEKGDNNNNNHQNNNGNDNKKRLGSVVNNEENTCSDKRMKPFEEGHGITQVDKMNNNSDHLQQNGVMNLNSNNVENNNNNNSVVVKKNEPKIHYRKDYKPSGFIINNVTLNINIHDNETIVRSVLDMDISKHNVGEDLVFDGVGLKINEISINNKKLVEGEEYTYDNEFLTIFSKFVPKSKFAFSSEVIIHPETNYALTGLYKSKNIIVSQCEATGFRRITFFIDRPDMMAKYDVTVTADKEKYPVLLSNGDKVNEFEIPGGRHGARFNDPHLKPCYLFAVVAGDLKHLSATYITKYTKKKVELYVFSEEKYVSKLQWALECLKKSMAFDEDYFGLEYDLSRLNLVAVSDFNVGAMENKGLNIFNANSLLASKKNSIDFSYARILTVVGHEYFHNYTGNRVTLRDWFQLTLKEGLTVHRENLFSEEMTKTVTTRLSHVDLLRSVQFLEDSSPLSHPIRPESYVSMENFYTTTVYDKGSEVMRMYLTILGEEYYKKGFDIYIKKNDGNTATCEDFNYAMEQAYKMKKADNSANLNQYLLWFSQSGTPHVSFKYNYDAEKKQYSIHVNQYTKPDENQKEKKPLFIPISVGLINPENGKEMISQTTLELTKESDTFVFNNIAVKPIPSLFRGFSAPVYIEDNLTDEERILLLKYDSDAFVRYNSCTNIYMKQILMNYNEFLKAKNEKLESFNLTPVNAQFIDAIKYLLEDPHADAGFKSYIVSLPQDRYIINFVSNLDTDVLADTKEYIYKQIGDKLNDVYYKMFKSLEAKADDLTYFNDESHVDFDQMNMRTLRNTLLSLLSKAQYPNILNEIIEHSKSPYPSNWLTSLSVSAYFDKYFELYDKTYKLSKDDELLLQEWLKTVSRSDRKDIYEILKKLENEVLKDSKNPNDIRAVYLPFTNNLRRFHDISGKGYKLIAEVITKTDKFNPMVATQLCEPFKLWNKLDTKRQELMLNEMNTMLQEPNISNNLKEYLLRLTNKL
# Assay: P. falciparum M1AAP inhibitors, biochemical, fluorogenic H-Leu-NHMec substrate, 1536-well (AID 1445);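 note: plate controls were DMSO full reaction for no effect and no enzyme background for full effect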
# Details: recombinant M1AAP, H-Leu-NHMec fluorogenic kinetic assay; at 30 µM, stronger effect = higher value unless noted
row,SMILES,inhibition
1,CC(C)OC(=O)CSc1ncnc2c1cnn2Cc1ccccc1,0.69% (inactive)
2,O=C(CSc1nc(O)cc(=O)[nH]1)N1c2ccccc2Sc2ccccc21,18.4% (inactive)
3,CCNS(=O)(=O)c1ccc(CCC(=O)Nc2ccccc2)cc1,3.88% (inactive)
4,O=C1CC(c2ccco2)CC(O)=C1C=Nc1cc(Cl)ccc1Cl (stereo unspecified),4.23% (inactive)
5,O=S(=O)(Nc1ncnc2sc3c(c12)CCC3)c1ccc2ccccc2c1,27.9% (active)
6,CC(=O)c1ccc(NC(=O)CSc2nnc(-c3ccco3)c(-c3ccco3)n2)cc1,9.65% (inactive)
7,COc1ccc(NC(=S)N(CCc2c(C)[nH]c3ccccc23)Cc2ccco2)cc1,-1.5% (inactive)
8,O=C(N/N=C/c1ccc(O)c(O)c1)C1c2ccccc2Oc2ccccc21,25.6% (active)
9,CC(=O)Nc1ccc(S(=O)(=O)N2CCN(CC(O)COc3ccc4ccccc4c3)CC2)cc1 (stereo unspecified),8.01% (inactive)
10,Cc1cccc(NC(=O)NCc2ccc3c(c2)OCO3)c1C,-4.45% (inactive)
11,COc1cccc(-c2nnc(SCC3CNC(=O)O3)n2-c2ccc(Cl)cc2)c1 (stereo unspecified),3.85% (inactive)
12,O=C(Cn1cc(C(F)(F)F)ccc1=O)N1CCN(S(=O)(=O)c2ccc(Cl)cc2)CC1,0.58% (inactive)
13,COc1ccc(Br)cc1/C=N/NC(=O)c1cc(Br)ccc1O,9.13% (inactive)
14,CSc1ncc(Cl)c(C(=O)Nc2cccc(C)c2)n1,6.29% (inactive)
15,C/C(=N/NC(=O)c1sc(NS(=O)(=O)c2ccccc2)nc1C)c1ccccc1,18.9% (inactive)
16,Oc1[nH]c2ccc(Br)cc2c1N=Nc1ccc(C(F)(F)F)cn1,4.3% (inactive)
17,Cc1noc(C)c1S(=O)(=O)N1CCCC(C(=O)N2CCN(C3CCCCC3)CC2)C1 (stereo unspecified),8.08% (inactive)
18,Cc1ccc(N2C(=O)CCC2(C(N)=O)c2ccccc2)cc1 (stereo unspecified),-0.36% (inactive)
19,COc1ccc(CNC(=O)c2csc(Cc3ccccc3)n2)cc1,2.78% (inactive)
20,Cc1cnc(NC(=O)CSc2nnc(-c3ccncc3)n2C2CCCCC2)s1,4.18% (inactive)
21,NC(=O)CSc1nnc(Cc2cccs2)n1C1CCCCC1,0.23% (inactive)
22,CS(=O)(=O)N1CCC(C(=O)Nc2ccc(F)cc2F)CC1,-3.46% (inactive)
23,Cc1oc2c(C)c3oc(=O)c4c(c3cc2c1C)CCCC4,4.09% (inactive)

row,SMILES,inhibition
1,CS(=O)(=O)C1=NSC2=NC(=O)/C(=C\c3cccn3-c3ccccc3Cl)C(=N)N21,12.3% (inactive)
2,O=C(N/N=C/c1ccccc1C(=O)O)c1ccccc1Br,-4.66% (inactive)
3,Cc1ccc(C(=O)N2CCCC(c3ccc(Cl)cc3)=N2)cc1,-2.39% (inactive)
4,CCOC(=O)c1ccc(Nc2nnc(C)c3ccccc23)cc1,6.41% (inactive)
5,Cc1cc(C)c2[nH]c(=O)c(=O)[nH]c2c1,4.16% (inactive)
6,CN(Cc1c(O)ccc2c1oc(=O)c1ccccc12)C1CCCCC1,5.6% (inactive)
7,COc1cc(C(=O)Nc2ccc([N+](=O)[O-])cn2)cc(OC)c1OC,13.8% (inactive)
8,O=C(NCc1ccccc1)C1=C[C@H](c2coc3ccccc3c2=O)C[C@H](OCCCCO)O1,6.04% (inactive)
9,Cc1nnc(-n2ncc(C#N)c2N)c2nn(-c3cccc(Cl)c3)c(C)c12,0.94% (inactive)
10,Oc1c(Cl)cc(Cl)c2c1NCCC2,7.06% (inactive)
11,CCN(CC)CCCNc1oc(-c2cccc(Cl)c2)nc1C#N,12.2% (inactive)
12,CC(C)N(CCc1ccncc1)C(=O)Nc1ccc(Cl)c(Cl)c1,-5.52% (inactive)
13,Cc1ccc(CN2CCN(C(=O)C3CCC3)CC2)cc1,27.7% (active)
14,COc1cccc(NC(=O)CSc2nc3n[nH]c(C)c3c(=N)n2-c2cccc(OC)c2)c1,1.29% (inactive)
15,CCOC(=O)COc1ccc(N)cc1CC(NC(C)=O)(C(=O)OCC)C(=O)OCC,6.1% (inactive)
16,COC(=O)[C@H](C)NC(=O)NC(C)CCc1ccccc1 (stereo partly specified),13.4% (inactive)
17,CNC(=O)Nc1cccc(-c2ccnc(C)n2)c1,0.72% (inactive)
18,c1ccn2c(SCc3ccc4c(c3)OCO4)nnc2c1,3.07% (inactive)
19,O=C(NC(Cc1ccccc1)c1nc2ccccc2[nH]1)C1CC(=O)N(c2ccc3c(c2)OCCO3)C1 (stereo unspecified),26% (active)
20,COc1ccc(C(C(=O)NC2CCCCC2)N(C(=O)c2sc(C)nc2C)c2ccccc2)cc1 (stereo unspecified),-2.38% (inactive)
21,CC(C)CSc1nc2ccccc2n1CC(N)=O,-7.7% (inactive)
22,Cc1ccc([N+](=O)[O-])cc1/C=N/Nc1nnnn1-c1ccccc1,-4.44% (inactive)
23,CC12CCCCC1c1ccccc1C(=NCC(=O)O)N2 (stereo unspecified),2.45% (inactive)
